Test results reported in PubChem BioAssay AID2314 (National Center for Advancing Translational Sciences (NCATS), 2010).
The whole screen tested about 300,000 compounds, of which about 37,000 (12%) were called active. Many of the other results were omitted from the sample, so actives are more common in it than they were. Values without a mark were called inactive. Cut-off read from the data, not from the text of the source: active = max response mostly above about 13% (no sharp cut-off); inactive = mostly below about 14%.

Assay: Cycloheximide Counterscreen for Small Molecule Inhibitors of Shiga Toxin; note: read at 38.3 µM for the half of the compounds with a filed dose; 0% is about no effect
Details: cell reporter, cycloheximide protein synthesis inhibition counterscreen; hits give high values

| SMILES | max response |
| --- | --- |
| O=C(Nc1cccc(NC(=O)c2ccccc2[N+](=O)[O-])c1)c1ccccc1Cl | -2.59% |
| S=c1nc(C23CC4CC(CC(C4)C2)C3)nc2sccn12 | 1.25% |
| Cc1ccc(Cl)cc1NC(=O)C1CCCN(c2cnccn2)C1 (stereo not drawn) | -5.58% |
| COc1ccc(C)cc1N(C(=O)Cn1nnc(-c2ccc(C)o2)n1)C(C(=O)NC1CCCC1)c1ccncc1 (stereo not drawn) | -6.77% |
| O=S(=O)(NCCc1csc(-c2ccccc2)n1)c1cccnc1 | 19.7% (active) |
| CC(C)c1ccc(NC(=O)[C@@H](NC(=O)N2CC(=O)Nc3ccccc32)C(C)C)cc1 | 1.52% |
| COc1ccc(CNC(=O)C2CCN(S(=O)(=O)c3ccc(SC)cc3)CC2)cc1 | 10.4% |
| Cn1nnnc1-c1cc(Cl)cc(Cl)c1 | 1.2% |
| COc1ccc(C)cc1NC(=O)CSc1nc(SC)ns1 | 10.3% |
| O=[N+]([O-])c1cc(Br)c(O)c(/C=N/Nc2nc3ccccc3s2)c1 | 26% |
| OC(c1ccccc1)C(CN1CCOCC1)c1ccccc1 (stereo not drawn) | 6.46% |
| O=C(c1cc(-c2cccs2)on1)N1CCCCC1 | 50.6% (active) |
| CC1CCCN(S(=O)(=O)c2ccc(-c3ccc(=O)[nH]n3)o2)C1 (stereo not drawn) | -2.93% |
| Cc1cc(-c2csc(N)n2)c(C)n1-c1ccccc1 | 28.2% |
| CCN(CC)CCN1C(=O)C(=O)/C(=C(/O)c2cnn(-c3ccccc3)c2C)C1c1cccs1 (stereo not drawn) | 49.4% (active) |
| COc1ccc(CNC(=O)COC(=O)/C=C/c2ccc(S(=O)(=O)N3CCOCC3)cc2)cc1 | 9.31% |
| N#C/C(=C(/O)COC(=O)COc1ccc(Cl)cc1)c1nc2ccccc2[nH]1 | -7.7% |
| CC(C)c1ccc(Nc2ncccc2C#N)cc1 | 43.2% (active) |
| COc1ccc(CCNC(=O)c2cc(-c3ccc4c(c3)OCO4)on2)cc1OC | -2.19% |
| Cc1ccc(N2CCN(C(=O)c3cccs3)CC2)c(C)c1 | 1.82% |
| CCc1cccc(NC(=S)N(CCN(C)C)C2CCN(C(C)C)CC2)c1 | -3.94% |
| COc1ccc(C2=NN(c3nc4ccccc4s3)C(=O)C2)cc1 | 25.8% (active) |
| Cc1ccccc1-n1nc(C)c2cc(C(=O)NC3CC3)sc21 | 13.7% |
| Cc1ccc(-n2c(C)cc(C(=O)CSc3nnc4ccccn34)c2C)cc1 | 39.3% (active) |
| Cc1ccc(S(=O)(=O)c2c(COC(=O)c3cccc(Cl)c3)c(-c3ccccc3)nn2C)cc1 | -6.17% |

| SMILES | max response |
| --- | --- |
| O=C(NCCc1ccccc1Cl)C1CCC(=O)N(CCCc2ccccc2)C1 (stereo not drawn) | -1.41% |
| Cc1ccc(N(C(=O)Cc2cccs2)C(C(=O)NCC2CCCO2)c2ccncc2)cc1 (stereo not drawn) | 30.3% (active) |
| COc1ccc(NC(=O)C2CCC(CNC(=O)[C@@H]3Cc4ccccc4CN3)CC2)cc1 (stereo partly drawn) | 15.5% |
| c1csc(-c2nc(-c3ccncc3)no2)c1 | 29.3% (active) |
| Cc1cccc(NC(=O)CSc2nnc(-c3ccco3)o2)c1 | 5.5% |
| O=C(O)CN1CCN(C(c2ccccc2)c2ccccc2)CC1 | -0.558% |
| CCNc1nc(-c2cc3ccccc3o2)cs1 | 58% (active) |
| COc1ccc(C2=NOC3(CC(=O)N(c4ccc(C)cc4)C3=O)C2)cc1 (stereo not drawn) | 14.2% |
| CC(=O)N1CCOc2ccc(S(=O)(=O)N3CCN(c4cccc(C(F)(F)F)c4)CC3)cc21 | -4.21% |
| Cc1ccc(OCCOCCOc2ccc(Br)cc2/C=N\NC(=O)c2ccncc2)cc1 | -4.52% |
| COC(=O)C1=CN(c2ccc(F)c(F)c2)C=C(C(=O)OC)C1c1ccc([N+](=O)[O-])cc1 | 4.1% |
| O=C(Nc1ccc(S(=O)(=O)Nc2nccs2)cc1)c1cccc(S(=O)(=O)N2CCOCC2)c1 | -1.31% |
| O=C(NCC1CCCO1)c1cc(-c2ccccc2)nc2ccccc12 (stereo not drawn) | 9.86% |
| CC(=O)Nc1ccccc1C(=O)OCC(=O)c1cccc2ccccc12 | 7.37% |
| c1ccc(-c2cnc(CN3CCN(c4ccccc4)CC3)o2)cc1 | 7.72% |
| CC1=Nn2c(nnc2-c2ccccc2)SC1 | 1.95% |
| O=c1[nH]c(=S)n(C2CC2)c(O)c1/C=N/N1CCOCC1 | -4.88% |
| CSc1ccccc1NC(=O)Cc1ccc(Br)cc1 | -3.62% |
| O=C(c1ccc(C(F)(F)F)cc1)C1CCCN(C(=O)c2csnn2)C1 (stereo not drawn) | 1.58% |
| O=C(O)c1cc([N+](=O)[O-])c(Nc2cccc3ccccc23)c([N+](=O)[O-])c1 | -2.68% |
| COc1cc(N=Cc2c(O)c3ccccc3oc2=O)c(OC)cc1Cl | 0.554% |
| COc1ccc(C2C(C(C)=O)=C(O)C(=O)N2c2nccs2)cc1 (stereo not drawn) | -3.41% |
| O=C(NCc1cn2ccsc2n1)Nc1cccc(Cl)c1 | -2.26% |
| O=C(O)c1ccc(NS(=O)(=O)c2ccc3c(c2)C(=O)c2cc(S(=O)(=O)Nc4ccc(C(=O)O)cc4)ccc2-3)cc1 | 12.6% |
| Cc1ccc2nc(-c3cccc(Br)c3)cc(C(=O)Nn3cnnc3)c2c1 | 7.61% |

| SMILES | max response |
| --- | --- |
| Cc1ccc(OCc2nnc(SC3CCc4ccccc4C3=O)n2C)cc1 (stereo not drawn) | 4.12% |
| CC1CN(S(=O)(=O)c2ccccc2)C(C)CN1S(=O)(=O)c1ccccc1 (stereo not drawn) | -3.63% |
| CC(C)(C)NC(=O)CSC(=Nc1ccccc1F)NC#N | 27.7% (active) |
| CC(=O)c1ccc(N2CCN(C(=O)CCc3ccccc3)CC2)cc1 | 3.1% |
| O=C(CN(Cc1ccccc1)C(=O)CCC(=O)Nc1ccccn1)NCCc1ccccc1 | -3.42% |
| Cc1ccc(NC(=O)Nc2cc(-c3ccccc3)nn2C)cc1Cl | 1.12% |
| CCc1ccc(-c2cc(C(=O)NN3CCN(C)CC3)c3ccccc3n2)cc1 | 21.6% (active) |
| COc1cc(C(=O)Nn2c(CC(C)C)nc3ccccc3c2=O)cc(OC)c1OC | -3.7% |
| COc1cc(/C=C2/C(=O)ON=C2C)ccc1OCc1ccccc1F | 76% (active) |
| CC(OC(=O)c1ccccc1OCc1ccc(Cl)cc1)C(N)=O (stereo not drawn) | 2.27% |
| COc1ccc(OC)c(C(=O)NC(CC(N)=O)c2ccc(N3CCC(N4CCCCC4)CC3)c([N+](=O)[O-])c2)c1 (stereo not drawn) | 4.9% |
| COc1cc(CNCc2ccc3c(c2)OCO3)c([N+](=O)[O-])cc1OC | 13.8% (active) |
| COCCC(=O)N1CCC(Oc2ccc(C(=O)NCc3ccon3)cc2)CC1 | 2.55% |
| CO/N=C/c1cn(-c2ccc(Cl)cc2)nn1 | 24.4% (active) |
| Cc1ccc(/C=N/NC(=O)CNC(=O)COc2ccccc2)o1 | -7.97% |
| CC(C(=O)NCC1CCCCC1)N(C)Cc1cccc(Cl)c1 (stereo not drawn) | -4.34% |
| COc1ccc2ccccc2c1/C=N/NC(=O)c1cc(C)[nH]n1 | -1.72% |
| Cc1ccc(-c2cn3cc(C)ccc3n2)cc1 | -15.5% |
| O=C(Cc1ccccc1F)NC1CCSc2ccccc21 (stereo not drawn) | -2.13% |
| COCCn1c(-c2ccc(OC)c(OC)c2)nc2ccccc21 | 18.4% (active) |
| Cc1ccc(NC(=O)Cn2c(=O)n(CCC(=O)NC3CCN(Cc4ccccc4)CC3)c(=O)c3ccccc32)cc1 | -1.8% |
| CCOC(=O)C1(Cc2ccccc2C)CCCN(C(=O)CCc2c(C)noc2C)C1 (stereo not drawn) | 9.83% |
| Cc1cccc(N2CCN(S(=O)(=O)c3ccc(-c4cc(C)no4)s3)CC2C)c1 (stereo not drawn) | -3.69% |
| CCc1ccc(C(=O)CSc2nnc(C)c(=O)[nH]2)cc1 | 1.57% |
| CC1(C)C(C=C(Cl)Cl)C1C(=O)NC(O)C(=O)c1ccccc1 (stereo not drawn) | -3.63% |

| SMILES | max response |
| --- | --- |
| CCCc1cc(=S)n2c([nH]c3ccccc32)c1C#N | 9.34% |
| S=C(NCCc1ccccc1)N1CCn2cccc2C1c1ccncc1 (stereo not drawn) | 6.15% |
| CSc1ccc(/C=N\NC(=O)COc2ccc(Cl)cc2Br)cc1 | 11.1% |
| CCc1c2c(nc3ccc(O)cc13)-c1cc3c(c(=O)n1C2)COC(=O)[C@]3(O)CC | -1.28% |
| COc1ccc(CCNC(=O)CN(C)S(=O)(=O)c2ccc3nc(C)sc3c2)cc1OC | -1.23% |
| COc1ccccc1NC(=O)c1ccc(C)s1 | 64% (active) |
| Nc1nonc1-n1nnc(C(=O)N/N=C/c2cc(Br)ccc2O)c1CSC1=NCCS1 | -2.34% |
| Cc1ccc(SCC(=O)Nc2ncc(C)s2)cc1 | 25% (active) |
| O=C(COC(=O)CSc1nnc(-c2ccc(Cl)cc2)o1)Nc1cc(Cl)cc(Cl)c1 | -1.68% |
| COc1cccc(/C=N\NC(=O)C2=NNC(=O)C2C)c1O (stereo not drawn) | 32.5% (active) |
| COc1ccc(S(=O)(=O)N2CCSCC2)cc1 | -2.78% |
| Cc1cc(NC(=O)CN2CCCCC2C)nc2c1c(=O)oc1ccccc12 (stereo not drawn) | 0.268% |
| CN(Cc1ccc(F)cc1)C(=O)COc1ccc2ccccc2c1 | 20.1% |
| O=C(CN1CCN(c2ccccn2)CC1)NCc1cccs1 | -3.83% |
| COc1ccccc1-c1nc(C#N)c(N2CCC(C(N)=O)CC2)o1 | -3.17% |
| CC(=O)N1CCC(C(=O)Nc2nc(-c3ccccc3)ns2)CC1 | 0.624% |
| CC(=O)Nc1ccc(-c2csc(NC(=O)Nc3ccccc3)n2)cc1 | 10.8% |
| COCCCNc1nc2c(-c3cccc(C)c3)nnn2c2ccc(Cl)cc12 | 11.5% (active) |
| CCCC1(C(=O)OCC)NC(c2ccc(N(C)C)cc2)C2C(=O)N(c3ccc4c(c3)OCCO4)C(=O)C21 (stereo not drawn) | -5.79% |
| O=c1c2ccccc2nc2n1C(CSCc1cccc(C(F)(F)F)c1)CS2 (stereo not drawn) | 1.18% |
| O=C(N[C@@H](Cc1ccccc1)C(=O)OCc1ccccc1)c1nc[nH]c1C(=O)N[C@@H](Cc1ccccc1)C(=O)OCc1ccccc1 | -1.4% |
| Cc1cs/c(=N\N=C\c2ccc(O)cc2)n1Cc1ccco1 | 21.5% (active) |
| Cc1ccc(Cn2ncc3c4sc(C)cc4n(C)c3c2=O)c(C)c1 | 5.87% |
